What all share (experiment): NCI-60 one-dose screen, 48 h (100 = growth as untreated, 0 = no growth, -100 = all killed)
What all share (conditions): 10 µM unless noted

In test [1] the test system is HCT-15 colon.
Test [2] deals with HT29 colon.
For test [3], the system named is SNB-75 CNS.
Test [4] relates to SNB-19 CNS.
Test [5] has as its system U251 CNS.
The subject of test [6] is PC-3 prostate.
The test system of test [7] is SK-MEL-5 melanoma.
For test [8], the system named is UACC-62 melanoma.
Test [9] deals with LOX IMVI melanoma.
For test [10], the system named is SK-MEL-28 melanoma.
Test [11] concerns SK-MEL-2 melanoma.
The subject of test [12] is EKVX NSCLC.
The subject of test [13] is SN12C renal.
Test [14] has as its system UO-31 renal.
Test [15] deals with TK-10 renal.
Test [16] deals with ACHN renal.
For test [17], the system named is CAKI-1 renal.
The test system of test [18] is A498 renal.
In test [19] the test system is HL-60(TB) leukemia.
Test [20] relates to CCRF-CEM leukemia.

From PubChem BioAssay (NCI) come the findings set out here.

SMILES strings stand for the structures. Where “and” joins values, the source holds several entries; their conditions need not be identical. Equal entries are not always repeated. Compounds without any hit were thinned out: in the full panel of roughly 83,000, 20% have a hit.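 Values shown are percent growth following 48 h exposure of cells in 96-well plates to a single concentration of compound; below 10 was considered active.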 Calls of active or inactive are those of the source.

For `C[C@]12CCc3sc(Nc4ccc(O)cc4)nc3C1=CC[C@@H]1[C@@H]2CC[C@]2(C)C(=O)CC[C@@H]12`, the growth in test [1] was -68% (active); in test [2], 10.3% (inactive); in [3] it was 41.7% (inactive); in [4] it was 64.6% (inactive); in test [5] it was 19.5% (inactive); in test [6] it was 39.1% (inactive). Further, the growth in [7] was 62% (inactive); in test [8], 55.8% (inactive); in [9], -8.01% (active); in test [10], 77.9% (inactive); in test [11], 72.5% (inactive); in test [12], 98% (inactive). For the same compound, the growth in test [13] is 30.4% (inactive); in test [14], -48.8% (active); in test [15], 22.8% (inactive); in test [16], -17.3% (active); in test [17], 47.1% (inactive); in test [18], 101% (inactive). Besides, the results for the growth in [19] and in [20] were 8.98% (active) and 8.33% (active), respectively.

`COC(=O)C1=CCCN(C)C1`: the growth is 106% (inactive) and 100% (inactive) in test [1]; 106% (inactive) and 104% (inactive) in test [2]; 103% (inactive) and 90.3% (inactive) in test [3]; 106% (inactive) and 109% (inactive) in [4]; 107% (inactive) in test [5]; 92.9% (inactive) in test [6]. The growth in test [7] was 102% (inactive); in [8] it was 111% (inactive) and 101% (inactive); in test [9], 98.3% (inactive) and 99.8% (inactive); in test [10], 110% (inactive) and 108% (inactive); in test [11], 106% (inactive) and 30.5% (inactive); in [12], 97.8% (inactive) and 98.7% (inactive). Moreover, the growth was 107% (inactive) and 105% (inactive) in [13]; 80.4% (inactive) and 94% (inactive) in [14]; 106% (inactive) and 103% (inactive) in [15]; 96.9% (inactive) in test [16]; 93.7% (inactive) and 102% (inactive) in [17]; 97.8% (inactive) and 112% (inactive) in [18].

`COc1ccn(C)c(=O)c1C#N`: the growth in test [1] was 101% (inactive); in test [2] it was 78.8% (inactive); in test [3] it was 114% (inactive); in test [4] it was 109% (inactive); in [5], 92% (inactive); in [6], 94.7% (inactive). The growth was 98% (inactive) in [7]; 95.9% (inactive) in test [8]; 97% (inactive) in test [9]; 106% (inactive) in test [10]; 72.9% (inactive) in test [11]; 105% (inactive) in test [12]. Moreover, the growth in test [13] was 105% (inactive); in [14], 87.2% (inactive); in test [15] it was 78.5% (inactive); in [16], 102% (inactive); in test [17], 100% (inactive); in test [18], 86.2% (inactive). In addition, the growth in test [19] was 104% (inactive).

As for `C[C@]12CCc3nc(-c4ccc(O)c(O)c4)sc3C1=CC[C@@H]1[C@@H]2CC[C@]2(C)C(=O)CC[C@@H]12`, the growth is 26% (inactive) in [1]; 77.7% (inactive) in test [2]; 92.3% (inactive) in test [3]; 75% (inactive) in test [4]; 40.5% (inactive) in test [5]; 34.3% (inactive) in test [6]. The growth in test [7] was 78.5% (inactive); in test [8], 91.5% (inactive); in test [9] it was 89.1% (inactive); in [10], 84.6% (inactive); in test [11], 104% (inactive); in test [12] it was 95.7% (inactive). Besides, the growth was 72.7% (inactive) in [13]; 43% (inactive) in test [14]; 53.6% (inactive) in test [15]; 51.3% (inactive) in test [16]; 39.7% (inactive) in test [17]; 113% (inactive) in test [18]. The growth in test [19] is 51.4% (inactive); in test [20], 47.5% (inactive).

With `CCCCCCCCCCCCCCCC[n+]1ccccc1`, the growth was 17.1% (inactive) and 15.2% (inactive) in test [1]; -68.2% (active) and -58.8% (active) in test [2]; -77.3% (active) and -40.5% (active) in test [3]; -88.4% (active) and -62.6% (active) in test [4]; -90.4% (active) and -76.3% (active) in [5]; -48.7% (active) and -80.9% (active) in [6]. For the same compound, the growth was -100% (active) and -94.8% (active) in test [7]; -68% (active) and -46.2% (active) in test [8]; -72.9% (active) and -79.8% (active) in test [9]; -55% (active) and -30.7% (active) in test [10]; -83.3% (active) and -80.1% (active) in [11]; -47.9% (active) and -2.17% (active) in test [12]. Besides, the growth in [13] is -37.9% (active) and -29.2% (active); in test [14] it was -28% (active) and 11.7% (inactive); in [15], -74.4% (active); in test [16] it was -23.8% (active) and 7.44% (active); in test [17], -16.1% (active) and -34.4% (active); in [18] it was -18.7% (active) and -7.63% (active). Also, the growth in test [19] is -55.7% (active).

Take `Nc1c(Cl)c(Cl)nc(C(=O)O)c1Cl`: the growth in test [1] was 95% (inactive); in test [2] it was 110% (inactive); in test [3] it was 71.4% (inactive); in test [4], 95.1% (inactive); in test [5], 94.2% (inactive); in test [6], 84.9% (inactive). Besides, the growth in [7] is 108% (inactive); in test [8] it was 92.4% (inactive); in [9] it was 90.7% (inactive); in [10], 120% (inactive); in test [11], 92.5% (inactive); in test [12], 86.5% (inactive). In addition, the growth was 93.6% (inactive) in [13]; 71.1% (inactive) in test [14]; 99.2% (inactive) in test [15]; 88.2% (inactive) in test [16]; 90.1% (inactive) in [17]; 138% (inactive) in [18]. Further, in [19], the growth is 62.8% (inactive).

Consider `O=C(O)c1ccccc1N(CCO)CCCl`, for which the growth is 87% (inactive) in test [1]; 115% (inactive) in test [2]; 81.3% (inactive) in test [3]; 98.8% (inactive) in test [4]; 94.5% (inactive) in [5]; 87.6% (inactive) in test [6]. In addition, the growth in test [7] was 101% (inactive); in test [8] it was 94% (inactive); in test [9], 86.6% (inactive); in [10] it was 100% (inactive); in test [11] it was 116% (inactive); in test [12], 118% (inactive). In addition, the growth was 98.3% (inactive) in test [13]; 88.2% (inactive) in [14]; 117% (inactive) in test [15]; 95% (inactive) in test [16]; 112% (inactive) in test [17]; 100% (inactive) in test [18]. Moreover, the growth in test [19] was 53.8% (inactive); in test [20], -3.53% (active).
